In ChEMBL document CHEMBL3988442, “University of Dundee, Small-Polar-MMV Screening Library” (2021):
Screen size: about 48,000 compounds; about 13,000 (27%) showed an effect of 50% or more. The list shows a part of the results.

system: Wolbachia pipientis; assay: Anti-Wolbachia Cell-Based Screen; type: functional; design: scale not given: in the data most compounds retested in dose-response had high values; details: 5 µM

Compound	Percent Effect [%]
Cc1ncc2c(n1)CN(Cc1nc(-c3ccco3)oc1C)CC2	105
COc1ccc(OC)c(-c2nc(CN(C)Cc3nncn3C)c(C)o2)c1	0.1711
Cc1cc(N2CCOCC2)ccc1NC(C)c1nc(C(C)(C)C)no1 (centres undefined)	111.3
CCn1cnnc1C1CCN(C(=O)c2cccc(-n3cccc3)c2)CC1	173.7
NC(=O)C1CN(C(=O)Nc2ccccc2-c2cccs2)CCO1 (centres undefined)	-5.73
CCn1ccnc1CN(C)c1cc(C2CC2)ncn1	1.234
c1ccc(CO[C@H]2CN(c3ncccn3)C[C@@]23CCCO3)cc1	124.5
CS(=O)(=O)CCCNC(=O)Nc1sc2ccccc2c1Cl	-10.11
Cc1cc(C(=O)N2CCC(C)CC2)ccc1NS(C)(=O)=O	7.517
Cc1ccc(NC(=O)NC(C)c2nc[nH]n2)cc1Cl (centres undefined)	-5.292
CC(C)C(=O)N1CCC2(COCc3cnc(-c4cccnc4)nc32)C1 (centres undefined)	110.7
O=C1O[C@@H]2CN(Cc3ccccc3F)C[C@@H]2N1CCCN1CCOCC1	2.415
Cc1ccc(NCCNC(=O)C2Cc3cc(C)c(C)cc3O2)nn1 (centres undefined)	-19.52
O[C@@H]1CN(c2cnc3ccccc3n2)CC[C@H]1c1ccc2c(c1)OCO2	98.83
O=C(CN1CC(n2cccn2)C1)NCCCc1ccccc1	-6.652
CCCn1ccnc1SCC(=O)NC(Cc1ccccc1)C(C)=O (centres undefined)	22.6
O=C(NCc1cccnc1)NCC(O)c1cccc(C(F)(F)F)c1 (centres undefined)	-14.42

Compound	Percent Effect [%]
CC1CCCN(c2ccccc2OCC(=O)NC2CC2)C1 (centres undefined)	-2.178
CCN(CC)[C@@H]1CN(Cc2ccc(C)o2)[C@@H]2CCCO[C@H]12	-8.708
CC(C)c1nc(N2CCC(N3CCCCCC3)CC2)c2cnn(C)c2n1	83.71
CCNc1ncc(C(=O)NCCCc2ccncc2)cn1	-5.909
O=C(NC1CC1)c1cc(NC(=O)N2CCSCC2)ccc1Cl	-25.35
COc1ccc(CN2CCO[C@H]3CN(C(C)=O)CC[C@H]3C2=O)cc1	-1.641
Cc1csc(CNC(=O)N2CCCC(c3nncn3C)C2)n1 (centres undefined)	102.5
Cc1ccc2c(c1)c(CNC(=O)C1CCN(C(C)C)CC1)nn2C	-24.27
COC(=O)c1ccc(S(=O)(=O)NCc2cccnc2N(C)C)cc1	-18.83
O[C@@]1(CNCCOc2ccccc2)CCCN2CCCC[C@@H]21	-8.201
Cn1cc(Cl)c(CN2CCn3nc(C(=O)Nc4ccccc4)cc3C2)n1	-7.275
CC(C)N1CC2(CCC1=O)CCN(C(=O)c1cc(F)ccc1Cl)CC2	-13.76
O=C(NC[C@H]1OC[C@@H](NCc2ccccc2F)[C@@H]1O)Nc1ccccc1	-9.055
COc1ccc(C[C@H]2CN(c3nnc(C)s3)CC[C@@H]2OC)cc1.O=C(O)C(F)(F)F	83.05
CCc1n[nH]c(C2CN(C(=O)CCc3cccs3)CCO2)n1 (centres undefined)	3.606
Cc1cnn(C2CCCN(C(=O)CCCOc3cccc(F)c3)C2)c1 (centres undefined)	4.981
CCN1CCC(CC(=O)N2CCCCC2CCn2cccn2)CC1 (centres undefined)	1.727
